PubChem BioAssay (NCI)
The panel holds about 83,000 compounds, 20% with a hit somewhere; the sample as a whole holds those more often.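 Plates (96-well) were seeded with cells, treated with compound at one concentration, and incubated for 48 hours before percent growth was determined.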 The source made the active and inactive calls. Rule for the calls: active = growth percent below 10; inactive = the rest.

Columns and labels:
Assay in all cases: NCI-60 one-dose screen, 48 h (100 = growth as untreated, 0 = no growth, -100 = all killed)
DU-145 prostate = conditions: 10 µM unless noted
K-562 leukemia = conditions: 10 µM unless noted
MALME-3M melanoma = conditions: 10 µM unless noted
MDA-MB-231 breast = conditions: 10 µM unless noted
RXF 393 renal = conditions: 10 µM unless noted
SF-268 CNS = conditions: 10 µM unless noted
SF-539 CNS = conditions: 10 µM unless noted
UACC-257 melanoma = conditions: 10 µM unless noted
M14 melanoma = conditions: 10 µM unless noted
HCT-15 colon = conditions: 10 µM unless noted
HT29 colon = conditions: 10 µM unless noted
SNB-19 CNS = conditions: 10 µM unless noted
U251 CNS = conditions: 10 µM unless noted
PC-3 prostate = conditions: 10 µM unless noted
SK-MEL-5 melanoma = conditions: 10 µM unless noted
UACC-62 melanoma = conditions: 10 µM unless noted
LOX IMVI melanoma = conditions: 10 µM unless noted
SK-MEL-28 melanoma = conditions: 10 µM unless noted
SNB-75 CNS = conditions: 10 µM
SF-295 CNS = conditions: 10 µM unless noted

Measured: growth

O=C(Nc1cccc(-n2cc(-c3ccncc3)c(-c3ccc(Cl)c(O)c3)n2)c1)Nc1cccc(C(F)(F)F)c1
inactive: DU-145 prostate 23.1% | K-562 leukemia 13.4% | MDA-MB-231 breast 21.3% | RXF 393 renal 31.3% | SF-268 CNS 28.5% | SF-539 CNS 38.5% | M14 melanoma 16.6% | HCT-15 colon 18.2% | HT29 colon 77.8% | SNB-19 CNS 32.5% | U251 CNS 15.8% | UACC-62 melanoma 10.4% | LOX IMVI melanoma 23.8% | SK-MEL-28 melanoma 29.4%
active: MALME-3M melanoma 1.16% | UACC-257 melanoma -11.6% | PC-3 prostate 4.28% | SK-MEL-5 melanoma -25.5%

O=c1c2sc3ncccc3c2nnn1-c1ccccc1
inactive: DU-145 prostate 115% | K-562 leukemia 93.3% | MALME-3M melanoma 105% | MDA-MB-231 breast 97.2% | RXF 393 renal 101% | SF-268 CNS 102% | SF-539 CNS 102% | UACC-257 melanoma 102% | M14 melanoma 108% | HCT-15 colon 96% | HT29 colon 109% | SNB-19 CNS 93.6% | U251 CNS 97.7% | PC-3 prostate 98.7% | SK-MEL-5 melanoma 102% | UACC-62 melanoma 105% | LOX IMVI melanoma 104% | SK-MEL-28 melanoma 109%

COc1ccc(C2=Nn3c(nnc3-n3nc(C)cc3C)SC2)cc1
inactive: MALME-3M melanoma 49.9% | SF-268 CNS 29.9% | UACC-257 melanoma 64.7% | M14 melanoma 10% | SNB-19 CNS 46% | U251 CNS 15.5% | UACC-62 melanoma 39.5% | LOX IMVI melanoma 26.9% | SK-MEL-28 melanoma 54.8%
active: DU-145 prostate -15.9% | K-562 leukemia 4.47% | MDA-MB-231 breast -7.82% | RXF 393 renal 4.22% | SF-539 CNS 1.51% | HT29 colon -17% | PC-3 prostate 9.91% | SK-MEL-5 melanoma 0.149%

Fc1ccccc1-c1nc(-c2nc3cc(Cl)c(Cl)cc3[nH]2)c2ccccn12
inactive: DU-145 prostate 51.5% | K-562 leukemia 73.1% | MALME-3M melanoma 34.5% | MDA-MB-231 breast 91.4% | RXF 393 renal 69.2% | SF-268 CNS 77.4% | UACC-257 melanoma 82.2% | M14 melanoma 71% | HT29 colon 70.8% | SNB-75 CNS 38.1% | SNB-19 CNS 93.1% | U251 CNS 95% | PC-3 prostate 62.2% | SK-MEL-5 melanoma 79.4% | UACC-62 melanoma 83.1% | LOX IMVI melanoma 79.9% | SK-MEL-28 melanoma 83.9%

CCC(=O)OC1=CN2C(=NC(c3ccc(N)cc3)=CC2c2cc(OC)c(OC)c(OC)c2)S1 (centres undefined)
inactive: MALME-3M melanoma 63.7% | MDA-MB-231 breast 67.1% | RXF 393 renal 35.1% | SF-268 CNS 60.8% | SF-539 CNS 43.8% | UACC-257 melanoma 37.1% | M14 melanoma 52.5% | HCT-15 colon 27.6% | SNB-19 CNS 83.8% | U251 CNS 46.3% | PC-3 prostate 49% | SK-MEL-5 melanoma 66.9% | UACC-62 melanoma 78% | LOX IMVI melanoma 45.3% | SK-MEL-28 melanoma 50.8%
active: DU-145 prostate -16.6% | K-562 leukemia 6.1%

c1ccc(-c2nc(N3CCNCC3)c3nc(-c4ccccc4)oc3n2)cc1
inactive: MALME-3M melanoma 91.8% | SF-268 CNS 36.1% | SF-295 CNS 91.2% | UACC-257 melanoma 105% | M14 melanoma 99.7% | SK-MEL-5 melanoma 36.2% | SK-MEL-28 melanoma 101%
active: DU-145 prostate -63.2% | K-562 leukemia -10.7% | MDA-MB-231 breast -81% | SF-539 CNS -40% | HCT-15 colon -81.3% | HT29 colon -86.6% | SNB-19 CNS 5.98% | U251 CNS -93.5% | PC-3 prostate -62.3% | UACC-62 melanoma -92.8%

COc1ccc(-c2cnnn2-c2nonc2-n2cccc2)cc1OC
active: K-562 leukemia 3.29%
inactive: DU-145 prostate 80.9% | MALME-3M melanoma 25.1% | MDA-MB-231 breast 65.7% | RXF 393 renal 75.6% | SF-268 CNS 71.8% | UACC-257 melanoma 79.6% | M14 melanoma 39.9% | HT29 colon 12.3% | SNB-75 CNS 51.3% | SNB-19 CNS 84.2% | U251 CNS 56.8% | PC-3 prostate 61.2% | SK-MEL-5 melanoma 55.6% | UACC-62 melanoma 54.1% | LOX IMVI melanoma 44.2% | SK-MEL-28 melanoma 67.8%

Cc1ccc(Cc2c(C=O)nc(N)[nH]c2=O)c2ccccc12
inactive: DU-145 prostate 113% | K-562 leukemia 107% | MALME-3M melanoma 98.2% | MDA-MB-231 breast 107% | RXF 393 renal 106% | SF-295 CNS 118% | SF-539 CNS 102% | UACC-257 melanoma 93.2% | M14 melanoma 101% | HCT-15 colon 101% | SNB-75 CNS 93% | SNB-19 CNS 98.5% | U251 CNS 95.3% | PC-3 prostate 88.8% | UACC-62 melanoma 110% | LOX IMVI melanoma 96.2% | SK-MEL-28 melanoma 104%

COc1cc(-c2ncn(/C=C\C(=O)OC(C)C)n2)cc(C(F)(F)F)c1
inactive: DU-145 prostate 15.7% | SF-295 CNS 61.3% | UACC-257 melanoma 60.3% | SNB-19 CNS 11.8% | PC-3 prostate 18.2%
active: K-562 leukemia 3.62% | MALME-3M melanoma -1.62% | RXF 393 renal -41.1% | SF-268 CNS -1.06% | SF-539 CNS -36.8% | HCT-15 colon 3.97% | HT29 colon -14% | SNB-75 CNS -29.3% | U251 CNS 5.83% | UACC-62 melanoma -10.9% | LOX IMVI melanoma -73% | SK-MEL-28 melanoma -18.3%

COc1cc(/C=C/c2cc(/C=C/c3ccc(O)c(OC)c3)n(C(N)=O)n2)ccc1O
active: DU-145 prostate 2.11% | K-562 leukemia -23% | MALME-3M melanoma -4.94% | MDA-MB-231 breast 3.7% | SF-268 CNS -10.7% | SF-295 CNS 4.87% | SF-539 CNS -26.3% | UACC-257 melanoma 0.83% | M14 melanoma -66.2% | HCT-15 colon 4.33% | SNB-75 CNS -40.9% | SNB-19 CNS 4.95% | U251 CNS -10.9% | PC-3 prostate -23.5% | SK-MEL-5 melanoma -33% | UACC-62 melanoma -47.2% | LOX IMVI melanoma 1.48% | SK-MEL-28 melanoma -24.6%

N=C(N)c1ccc(-c2ccc(-c3cncc4ccccc34)s2)cc1F
active: DU-145 prostate -91% | K-562 leukemia -50.6% | MALME-3M melanoma -81% | MDA-MB-231 breast -85.2% | SF-268 CNS -74.4% | SF-295 CNS -95.1% | SF-539 CNS -97.7% | HCT-15 colon -80.6% | HT29 colon -91.7% | SNB-19 CNS -76.1% | U251 CNS -92.3% | PC-3 prostate -93.6% | SK-MEL-5 melanoma -99.1% | UACC-62 melanoma -91.3%
inactive: UACC-257 melanoma 111% | M14 melanoma 96.3% | SK-MEL-28 melanoma 85.7%

COc1cc(/C=C/C(=O)c2ccc(Nc3ncnc4cc(OC)c(OC)cc34)cc2)cc(OC)c1
inactive: DU-145 prostate 115% | K-562 leukemia 41.3% | MALME-3M melanoma 118% | MDA-MB-231 breast 104% | SF-268 CNS 98.4% | SF-295 CNS 93.3% | SF-539 CNS 101% | UACC-257 melanoma 95.1% | M14 melanoma 112% | HCT-15 colon 97.8% | SNB-75 CNS 96.1% | SNB-19 CNS 94.9% | U251 CNS 72.3% | PC-3 prostate 78% | SK-MEL-5 melanoma 109% | UACC-62 melanoma 99.9% | LOX IMVI melanoma 88.3% | SK-MEL-28 melanoma 114%

O=[N+]([O-])c1cnc(Sc2ccncn2)s1
inactive: MDA-MB-231 breast 75.4% | SF-268 CNS 35.7% | SF-295 CNS 102% | SF-539 CNS 91.1% | HT29 colon 55.5% | SNB-19 CNS 103% | U251 CNS 91.9% | PC-3 prostate 14.4% | SK-MEL-5 melanoma 88.2% | UACC-62 melanoma 70.4% | LOX IMVI melanoma 64.5%
active: DU-145 prostate -21.5% | K-562 leukemia -44.4% | MALME-3M melanoma -63.5% | UACC-257 melanoma -18.7% | M14 melanoma 6.85% | HCT-15 colon -16% | SK-MEL-28 melanoma -61%

CCOC(=O)c1ccc2c(c1)c1c(C)c3cccnc3c(C)c1n2C
inactive: DU-145 prostate 52.7% | K-562 leukemia 39.5% | MALME-3M melanoma 68.7% | MDA-MB-231 breast 50.7% | RXF 393 renal 75.6% | SF-268 CNS 50.9% | SF-539 CNS 67% | UACC-257 melanoma 115% | M14 melanoma 53.2% | HT29 colon 47.4% | SNB-75 CNS 68% | SNB-19 CNS 56.4% | U251 CNS 48.1% | PC-3 prostate 58.3% | SK-MEL-5 melanoma 69.9% | UACC-62 melanoma 49.2% | LOX IMVI melanoma 22.9% | SK-MEL-28 melanoma 85.3%

COc1ccc(-c2ccc(-c3ccc(-c4ccc(C(=N)N)cc4)s3)s2)cc1OC
active: K-562 leukemia -50% | HCT-15 colon -68.8% | HT29 colon -60.2%
inactive: DU-145 prostate 36.4% | MALME-3M melanoma 92.6% | MDA-MB-231 breast 80.2% | SF-268 CNS 87.1% | SF-295 CNS 99.7% | SF-539 CNS 88.9% | UACC-257 melanoma 103% | M14 melanoma 99% | SNB-19 CNS 87.7% | U251 CNS 46.4% | PC-3 prostate 70.6% | UACC-62 melanoma 94.1% | SK-MEL-28 melanoma 93%

COc1cc(-c2nn(-c3cccc(NC(=O)c4ccccc4)c3)cc2-c2ccncc2)ccc1Cl
inactive: DU-145 prostate 11.6% | MALME-3M melanoma 22.4% | SF-268 CNS 18.7% | SNB-19 CNS 50% | U251 CNS 13.5% | PC-3 prostate 10.5% | UACC-62 melanoma 32.5% | LOX IMVI melanoma 17.4% | SK-MEL-28 melanoma 34.4%
active: K-562 leukemia 2.59% | MDA-MB-231 breast 5.8% | RXF 393 renal -19.2% | SF-539 CNS -15% | UACC-257 melanoma 8.64% | M14 melanoma -3.82% | HT29 colon 2.03% | SK-MEL-5 melanoma -49.4%

COc1ccc(N=Cc2c(O)ccc3c2oc2cc(Cl)c(O)c(Cl)c23)cc1
inactive: DU-145 prostate 125% | K-562 leukemia 81.1% | MALME-3M melanoma 106% | MDA-MB-231 breast 107% | SF-268 CNS 105% | SF-295 CNS 115% | SF-539 CNS 96.7% | UACC-257 melanoma 76.5% | M14 melanoma 94.9% | HCT-15 colon 86.6% | SNB-19 CNS 104% | U251 CNS 87.8% | PC-3 prostate 103% | SK-MEL-5 melanoma 96.3% | UACC-62 melanoma 84.2% | LOX IMVI melanoma 64.5% | SK-MEL-28 melanoma 141%

O=C(Nc1cccc(-n2cc(-c3ccncc3)c(-c3ccc(Cl)c(O)c3)n2)c1)c1ccccc1
inactive: DU-145 prostate 56.9% | K-562 leukemia 60.7% | MALME-3M melanoma 53.1% | MDA-MB-231 breast 63.2% | SF-268 CNS 68.3% | SF-539 CNS 74.7% | UACC-257 melanoma 44.2% | M14 melanoma 54.9% | SNB-19 CNS 99.7% | U251 CNS 75.4% | SK-MEL-5 melanoma 59.4% | UACC-62 melanoma 68.3% | LOX IMVI melanoma 68.5% | SK-MEL-28 melanoma 48.1%
active: RXF 393 renal 0.59%
